For 39 compounds, AC50 results are on record in PMC6792352, “Limited Chemical Structural Diversity Found to Modulate Thyroid Hormone Receptor in the Tox21 Chemical Library” (Environmental Health Perspectives, 2019).

Structures can show the parent of a compound that is named as a salt. Where only a bound is given, the exact number is not on record here.

As a reminder, the AC50 is the midpoint of the concentration-response curve, whichever way the signal moves.

For this experiment, the system named is thyroid hormone receptor (endogenous TRα and TRβ). Also on record: species or system GH3-TRE-Luc (rat pituitary); GH3-TRE-Luc luciferase reporter, antagonist mode against 1 nM T3, loss of signal, qHTS. The settings on record: read-out: Average AC50 (uM) GH3-TRE-Antag, antagonist mode, 1 nM T3, no GH3 cytotoxicity hit.
For the compound `O=c1oc2ccccc2c(O)c1C1CCCc2ccccc21` (stereo not drawn) [Coumatetralyl], the AC50 is greater than 90 µM.
On to `CSc1nc(NC2CC2)nc(NC(C)(C)C)n1` [Cybutryne], for which the AC50 was found to be 67.1 µM.
Next, `CN(C)C(=O)Nc1ccc(Oc2ccc(Cl)cc2)cc1` [Chloroxuron]: 64.2 µM; `O=C1OC2(c3ccc(O)cc3Oc3cc(O)ccc32)c2ccccc21` [Fluorescein]: greater than 50 µM; `O=c1cc(-c2ccccc2)oc2ccc3ccccc3c12` [5,6-Benzoflavone]: 7.88 µM.
Next, `CN(C)c1ccc(O)c2c1C[C@H]1C[C@H]3[C@H](N(C)C)C(O)=C(C(N)=O)C(=O)[C@@]3(O)C(O)=C1C2=O` [Minocycline hydrochloride]: 44.9 µM; `CCN(CC)CCCC(C)Nc1c2ccc(Cl)cc2nc2ccc(OC)cc12` (stereo not drawn) [Quinacrine dihydrochloride dihydrate]: 29.4 µM.
Next, `Cc1c(Cl)cccc1Nc1ccccc1C(=O)O` [Tolfenamic acid]: 12.5 µM.
Consider `COc1cc2c(cc1N)oc1ccccc12` [2-Methoxy-3-aminodibenzofuran], for which the AC50 worked out at 84.6 µM.
Next, `CCCCCCCCCCCCCCC[C@H](O)[C@@H](N)CO` [Safingol]: 27.1 µM.
Next, `CCN(CC)CCOC(=O)[C@H](Cc1cccc2ccccc12)C[C@H]1CCCO1` [Nafronyl oxalate]: 10.7 µM.
Next, `CCCC(=O)O[C@]1(C(=O)CCl)[C@@H](C)C[C@H]2[C@@H]3CCC4=CC(=O)C=C[C@]4(C)[C@@]3(F)C(=O)C[C@@]21C` [Clobetasone butyrate]: 32.9 µM; `OCCCCCCCCCCCCBr` [12-Bromo-1-dodecanol]: 85.6 µM.
`CCCCCc1ccc(C)cc1O` [Amylmetacresol]: the half-maximal activity concentration (AC50) stood at 23.6 µM.
For `CC(C)=CCC/C(C)=C/CC/C(C)=C/CC/C(C)=C/CC1=C(C)C(=O)c2ccccc2C1=O` [Menatetrenone] the value was 24.9 µM; for `CCCCC/C=C\C/C=C\C/C=C\CCCCC(=O)O` [Gamolenic acid], 22.9 µM; for `CC/C=C\C/C=C\C/C=C\CCCCCCCC(=O)OCC` [Ethyl linolenate], 65.3 µM.
Next, `Cc1ccc(Cl)c(Nc2ccccc2C(=O)O)c1Cl` [Meclofenamate sodium]: 30.6 µM; `COc1ccc2c(c1)c1c3n2CCN(C)C3=NCC1` [Metralindole]: 28.1 µM; `CCOc1ccc2nc3cc(N)ccc3c(N)c2c1` [Ethacridine lactate hydrate]: 40.1 µM.
For `CC(C)(O)C(=O)Nc1ccc([N+](=O)[O-])c(C(F)(F)F)c1` [Hydroxyflutamide] the value was greater than 70 µM; for `Cc1cc(O)c2c(O)c3c(O)cccc3cc2c1` [Chrysarobin], 28.1 µM.
Turning to `O=C(COc1ccc(Cl)cc1)OCCNC12CC3CC(CC(C3)C1)C2` [Adafenoxate], the AC50 turned out to be 26 µM.
Next, `Cn1cnc2c(F)c(Nc3ccc(Br)cc3Cl)c(C(=O)NOCCO)cc21` [Selumetinib]: 12.5 µM; `CCN(CC)CCOc1ccc2c(c1)C(=O)c1cc(OCCN(CC)CC)ccc1-2` [Tilorone]: 17.6 µM.
Turning to `CCCCC(CC)COC(=O)C(C#N)=C(c1ccccc1)c1ccccc1` (stereo not drawn) [2-Ethylhexyl-2-cyano-3,3-diphenylacrylate], the AC50 came to 31 µM.
Next, `CCCCNC1CC(C)(C)NC(C)(C)C1` [N-Butyl-2,2,6,6-tetramethylpiperidin-4-amine]: 60.2 µM; `CC[C@H]1OC(=O)[C@H](C)C(=O)[C@H](C)[C@@H](O[C@@H]2O[C@H](C)C[C@H](N(C)C)[C@H]2O)[C@](C)(OC)C[C@@H](C)C(=O)[C@H](C)[C@H]2N(CCCCn3cnc(-c4cccnc4)c3)C(=O)O[C@]12C` [Telithromycin]: 22.2 µM; `O=C(N/N=C/c1ccc([N+](=O)[O-])o1)c1ccc(O)cc1` [Nifuroxazide]: 13.7 µM.
Regarding `OCC#CCO` [2-Butyne-1,4-diol], the AC50 came out at 58.8 µM.
Consider `CCN(Cc1cccc(S(=O)(=O)O)c1)c1ccc(C(=C2C=CC(=[N+](CC)Cc3cccc(S(=O)(=O)[O-])c3)C=C2)c2ccccc2)cc1` [FD&C Green No. 1], for which the AC50 worked out at 66.2 µM.
For `CC(=O)O[C@]1(C(C)=O)CC[C@H]2[C@@H]3C[C@H](C)C4=CC(=O)CC[C@]4(C)[C@H]3CC[C@@]21C` [Medroxyprogesterone acetate] the value was 28 µM; for `Cc1nc2ccccc2n1Cc1ccc(Cl)cc1` [Chlormidazole], 5.9 µM; for `CC(=O)OC(c1ccccc1)C(Cl)(Cl)Cl` (stereo not drawn) [2,2,2-Trichloro-1-phenylethyl acetate], 55.4 µM.
Turning to `C/C=C\C/C=C/CCCCCCCCOC(C)=O` [(9E,12Z)-9,12-Tetradecadien-1-ol acetate], the AC50 came out at 68.2 µM.
Next, `CC(C)C(C(=O)OC(C#N)c1cccc(Oc2ccccc2)c1)c1ccc(OC(F)F)cc1` (stereo not drawn) [Flucythrinate]: 32.5 µM; `CC1(C)NC(=O)N(c2ccc([N+](=O)[O-])c(C(F)(F)F)c2)C1=O` [Nilutamide]: 38.5 µM; `Cn1c(=O)c2[nH]c(Br)nc2n(C)c1=O` [8-Bromotheophylline]: 24.8 µM.
Next, `CCCCNC(=O)n1c(NC(=O)OC)nc2ccccc21` [Benomyl]: 8.81 µM.
